Assay [1] deals with AAK1. On the set-up: species or system human, MV4-11 + K-562 + COLO205 + SK-N-BE2 + OVCAR-8. Conditions: read-out: apparent Kd, compound concentrations: 100 nM and 1000 nM (sheet 'Samples'), n = 1.
Assay [2] deals with PKN3. On the set-up: species or system human, MV4-11 + K-562 + COLO205 + SK-N-BE2 + OVCAR-8. As to conditions: read-out: apparent Kd, n = 1.
In assay [3] the test system is PKN3. Conditions: hek293t cells.
Assay [4] deals with CSNK2A1;CSNK2A3. On the set-up: species or system human, MV4-11 + K-562 + COLO205 + SK-N-BE2 + OVCAR-8. As to conditions: read-out: apparent Kd, compound concentrations: 100 nM and 1000 nM (sheet 'Samples'), n = 1.
Assay [5] relates to CSNK2A2. Details: species or system human, MV4-11 + K-562 + COLO205 + SK-N-BE2 + OVCAR-8. As to conditions: read-out: apparent Kd, compound concentrations: 100 nM and 1000 nM (sheet 'Samples'), n = 1.
In assay [6] the test system is BMP2K. On the set-up: species or system human, MV4-11 + K-562 + COLO205 + SK-N-BE2 + OVCAR-8. Conditions: read-out: apparent Kd; compound concentrations: 100 nM and 1000 nM (sheet 'Samples'), CATDS: 2.75119720973705E-2; n = 1.
In assay [7] the test system is FLT4. On the set-up: species or system human, MV4-11 + K-562 + COLO205 + SK-N-BE2 + OVCAR-8. Conditions: read-out: apparent Kd; compound concentrations: 100 nM and 1000 nM (sheet 'Samples'), CATDS: 3.6167271282575603E-2; n = 1.
In assay [8] the test system is RET. On the set-up: species or system human, MV4-11 + K-562 + COLO205 + SK-N-BE2 + OVCAR-8. Conditions: read-out: apparent Kd, compound concentrations: 100 nM and 1000 nM (sheet 'Samples'), n = 1.
Assay [9] relates to CLK1. Details: species or system human, MV4-11 + K-562 + COLO205 + SK-N-BE2 + OVCAR-8. Conditions: read-out: apparent Kd; compound concentrations: 100 nM and 1000 nM (sheet 'Samples'), CATDS: 2.1787512742807501E-2; n = 1.
Assay [10] deals with CLK4. Details: species or system human, MV4-11 + K-562 + COLO205 + SK-N-BE2 + OVCAR-8. As to conditions: read-out: apparent Kd; compound concentrations: 100 nM and 1000 nM (sheet 'Samples'), CATDS: 1.6953828831644601E-2; n = 1.
The subject of assay [11] is GAK. Details: species or system human, MV4-11 + K-562 + COLO205 + SK-N-BE2 + OVCAR-8. As to conditions: read-out: apparent Kd, compound concentrations: 100 nM and 1000 nM (sheet 'Samples'), n = 1.
Assay [12] relates to GSK3A. Details: species or system human, MV4-11 + K-562 + COLO205 + SK-N-BE2 + OVCAR-8. As to conditions: read-out: apparent Kd; compound concentrations: 100 nM and 1000 nM (sheet 'Samples'), CATDS: 2.1035735190854499E-2; n = 1.
In assay [13] the test system is GSK3B. Details: species or system human, MV4-11 + K-562 + COLO205 + SK-N-BE2 + OVCAR-8. As to conditions: read-out: apparent Kd; compound concentrations: 100 nM and 1000 nM (sheet 'Samples'), CATDS: 1.8960420623414999E-2; n = 1.
Assay [14] deals with MELK. On the set-up: species or system human, MV4-11 + K-562 + COLO205 + SK-N-BE2 + OVCAR-8. Conditions: read-out: apparent Kd; compound concentrations: 100 nM and 1000 nM (sheet 'Samples'), CATDS: 1.02944782662895E-2; n = 1.
Assay [15] has as its system NUAK1. Details: species or system human, MV4-11 + K-562 + COLO205 + SK-N-BE2 + OVCAR-8. As to conditions: read-out: apparent Kd; compound concentrations: 100 nM and 1000 nM (sheet 'Samples'), CATDS: 1.06533204099584E-2; n = 1.
Assay [16] has as its system PAK4. On the set-up: species or system human, MV4-11 + K-562 + COLO205 + SK-N-BE2 + OVCAR-8. Conditions: read-out: apparent Kd; compound concentrations: 100 nM and 1000 nM (sheet 'Samples'), CATDS: 1.12669730748303E-2; n = 1.
The test system of assay [17] is PKN1. Details: species or system human, MV4-11 + K-562 + COLO205 + SK-N-BE2 + OVCAR-8. As to conditions: read-out: apparent Kd; compound concentrations: 100 nM and 1000 nM (sheet 'Samples'), CATDS: 1.22442733693101E-2; n = 1.
In assay [18] the test system is PRKAG1. Details: species or system human, MV4-11 + K-562 + COLO205 + SK-N-BE2 + OVCAR-8. Conditions: read-out: apparent Kd; compound concentrations: 100 nM and 1000 nM (sheet 'Samples'), CATDS: 2.2358938635015799E-2; n = 1.
The target of assay [19] is Q6ZSR9 (human, UniProt Q6ZSR9). Details: species or system MV4-11 + K-562 + COLO205 + SK-N-BE2 + OVCAR-8. Conditions: read-out: apparent Kd; compound concentrations: 100 nM and 1000 nM (sheet 'Samples'), CATDS: 1.11912324380908E-2; n = 1.
The test system of assay [20] is SIK2. Details: species or system human, MV4-11 + K-562 + COLO205 + SK-N-BE2 + OVCAR-8. As to conditions: read-out: apparent Kd; compound concentrations: 100 nM and 1000 nM (sheet 'Samples'), CATDS: 1.7275561883006999E-2; n = 1.

SMILES strings stand for the structures. Where two headings read alike, the source gives them in different places.
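For IC50 in this document: NanoBRET target engagement in HEK293T cells transiently expressing full-length PKN3 with C-terminal NanoLuc, displacement of fluorescent tracer K5 (500 nM), BRET read after 2 h equilibration at 37 °C.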

Chain of Q6ZSR9 (Q6ZSR9 whole entry, looked up): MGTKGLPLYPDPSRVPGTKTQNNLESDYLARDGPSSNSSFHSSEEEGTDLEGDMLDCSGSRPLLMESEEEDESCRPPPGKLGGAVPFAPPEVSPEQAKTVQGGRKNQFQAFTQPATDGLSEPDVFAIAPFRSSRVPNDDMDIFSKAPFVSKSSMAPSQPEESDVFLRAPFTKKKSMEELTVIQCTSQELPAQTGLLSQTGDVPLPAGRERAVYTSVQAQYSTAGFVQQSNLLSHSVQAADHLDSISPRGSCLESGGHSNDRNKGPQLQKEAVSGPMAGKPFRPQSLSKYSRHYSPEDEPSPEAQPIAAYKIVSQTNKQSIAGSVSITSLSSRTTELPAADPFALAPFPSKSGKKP

`COc1cccc(NC(=O)NC2CCN(c3ccnc(Nc4cc(OC)c(OC)c(OC)c4)n3)C2)c1` (centres unmarked) [GSK1379763A]: the potency estimated from few doses in assay [1] (CATDS: 1) is 1850 nM.

On to `Cl.ON=C1CCc2cc(-c3nc(C4CCNCC4)[nH]c3-c3ccncc3)ccc21` [SB-614067-R], for which the potency estimated from few doses in assay [2] (compound concentrations:100 nM and 1000 nM (sheet 'Samples')) is 125 nM. In addition, the IC50 in assay [3] (read-out: Average, SD, n = 4) worked out at 22900 nM; in [3] (read-out: Rep 1), 19100 nM; in assay [3] (read-out: Rep 2), 20600 nM; in assay [3] (read-out: Rep 3), 50100 nM; in assay [3] (read-out: Rep 4), 1840 nM.

Consider `O=C1NC(=O)/C(=C/c2ccc3ncccc3c2)S1` [RO4603632-000], for which the potency estimated from few doses in assay [4] (CATDS: 0.36519548051145401) is 279 nM; in assay [5] (CATDS: 0.36768987461520503) it was 276 nM.

In the case of `Cc1ccc(Nc2ccnc(Nc3ccc4c(c3)CS(=O)(=O)C4)n2)cc1O.Cl` [GW579362A], the potency estimated from few doses in [1] (CATDS: 3.1485270896706399E-2) is 1060 nM; in assay [6] it was 1640 nM; in assay [4] (CATDS: 3.1042037667094801E-2), 1100 nM; in [5] (CATDS: 3.7509924473465302E-2), 666 nM; in [7], 729 nM; in assay [8] (CATDS: 5.0599670871917801E-2), 349 nM.

Regarding `CN(c1ccc(NC(=O)Nc2cccc(Cl)c2)cc1)c1ccnc(N)n1.Cl` [GW830707A], the potency estimated from few doses in assay [1] (CATDS: 1.09630092870236E-2) was 1150 nM; in assay [9], 42 nM; in [10], 90.4 nM; in assay [4] (CATDS: 1.0372533520716E-2), 1990 nM; in assay [5] (CATDS: 1.04920498001006E-2), 1760 nM; in [11] (CATDS: 2.5195285382478599E-2) it was 29.6 nM. In addition, the potency estimated from few doses in [12] is 46.1 nM; in assay [13], 62.2 nM; in assay [14], 2160 nM; in assay [15] it was 1510 nM; in assay [16] it was 911 nM; in assay [17], 482 nM. Moreover, the potency estimated from few doses in [2] (compound concentrations: 100 nM and 1000 nM (sheet 'Samples'), CATDS: 1.09744327233877E-2) was 1140 nM; in [18] it was 39.4 nM; in [19] it was 964 nM; in assay [8] (CATDS: 1.6938963358117499E-2), 90.7 nM; in assay [20], 84.5 nM.

In the case of `COc1cccc2c(-c3ccncc3)c(-c3ccc(F)cc3)nn12` [GW468513X], the potency estimated from few doses in [11] (CATDS: 4.7773336245273197E-2) is 615 nM; in [2] (compound concentrations: 100 nM and 1000 nM (sheet 'Samples'), CATDS: 5.3563953975551901E-2), 427 nM. Further, the IC50 came out at 910 nM in assay [3] (read-out: Average, SD, n = 3); 2100 nM in assay [3] (read-out: Rep 1); 552 nM in assay [3] (read-out: Rep 2); 73.9 nM in [3] (read-out: Rep 4).
